Assays:
Assay in all cases: DAPPL (digital affinity profiling via proximity ligation, sequencing); 10 mM Tris-HCl pH 7.5, 50 mM NaCl, 1 mM DTT, 4% glycerol, room temperature, 30 min; GST-TFs on glutathione beads, 16-mer random dsDNA library, 0.1% formaldehyde crosslink after washing; high values mean tight binding
FEV = biological target: T1, FEV (Homo sapiens, UniProt Q99581 1-238); details: protein: recombinant; tags: N-terminal GST; dsDNA, one strand shown
T1 sequence: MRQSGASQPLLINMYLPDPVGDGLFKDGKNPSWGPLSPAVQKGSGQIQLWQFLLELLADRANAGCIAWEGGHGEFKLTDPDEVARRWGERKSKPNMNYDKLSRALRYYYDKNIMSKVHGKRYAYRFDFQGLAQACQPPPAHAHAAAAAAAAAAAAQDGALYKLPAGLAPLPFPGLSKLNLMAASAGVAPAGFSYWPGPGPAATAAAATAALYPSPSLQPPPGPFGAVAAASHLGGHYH
Method in brief: (§1)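 Yeast served to express human transcription factors as GST fusions, which were then captured on glutathione beads and labelled with DNA barcodes. Pooled with a tag-only sample, they were incubated with 200 nmole of a 16-mer random double-stranded DNA library for 30 min at room temperature in Tris/NaCl/DTT/glycerol buffer, washed, crosslinked with 0.1% formaldehyde, ligated by proximity, amplified by PCR and sequenced. Dividing each hexamer's read frequency for a factor by its frequency for the tag-only sample gives the binding signal.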

ETV5 = ETV5 (Homo sapiens, UniProt P41161 1-510); details: protein: recombinant; tags: N-terminal GST; dsDNA, one strand shown
Sequence of ETV5 (P41161 whole entry): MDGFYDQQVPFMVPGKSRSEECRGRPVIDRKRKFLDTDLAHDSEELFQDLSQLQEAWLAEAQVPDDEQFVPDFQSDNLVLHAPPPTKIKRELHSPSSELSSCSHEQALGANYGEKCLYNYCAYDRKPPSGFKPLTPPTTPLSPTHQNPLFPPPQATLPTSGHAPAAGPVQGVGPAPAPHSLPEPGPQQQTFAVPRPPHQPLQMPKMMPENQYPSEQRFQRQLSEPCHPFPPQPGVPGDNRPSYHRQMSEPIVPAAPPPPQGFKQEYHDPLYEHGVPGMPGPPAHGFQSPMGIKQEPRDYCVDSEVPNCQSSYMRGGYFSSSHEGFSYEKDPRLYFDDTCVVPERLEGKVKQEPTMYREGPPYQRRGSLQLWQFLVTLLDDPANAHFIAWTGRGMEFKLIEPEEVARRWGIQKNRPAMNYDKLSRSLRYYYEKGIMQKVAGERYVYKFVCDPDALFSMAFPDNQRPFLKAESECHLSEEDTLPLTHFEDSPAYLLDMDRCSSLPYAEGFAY
Method in brief: as §1

HSF1 = HSF1 (Homo sapiens, UniProt Q00613 1-529); details: protein: recombinant; tags: N-terminal GST; chain copies: 3; dsDNA, one strand shown
Sequence of HSF1 (Q00613 whole entry): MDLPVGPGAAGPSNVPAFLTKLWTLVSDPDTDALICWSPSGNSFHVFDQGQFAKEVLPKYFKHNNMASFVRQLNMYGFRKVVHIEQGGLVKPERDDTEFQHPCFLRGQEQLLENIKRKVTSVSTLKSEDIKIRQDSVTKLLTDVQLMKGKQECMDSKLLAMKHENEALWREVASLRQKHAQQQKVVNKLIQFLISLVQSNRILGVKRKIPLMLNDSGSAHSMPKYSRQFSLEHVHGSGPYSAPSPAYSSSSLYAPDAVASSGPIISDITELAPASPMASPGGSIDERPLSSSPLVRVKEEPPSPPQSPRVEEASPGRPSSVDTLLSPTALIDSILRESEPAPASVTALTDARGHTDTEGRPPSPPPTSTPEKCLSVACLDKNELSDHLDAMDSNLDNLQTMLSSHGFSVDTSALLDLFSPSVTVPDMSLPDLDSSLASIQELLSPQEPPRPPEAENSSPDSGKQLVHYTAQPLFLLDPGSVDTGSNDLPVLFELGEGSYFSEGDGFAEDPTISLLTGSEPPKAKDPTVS
Method in brief: as §1

SPIC = biological target: T2, SPIC (Homo sapiens, UniProt Q8N5J4 1-248); details: protein: recombinant; tags: N-terminal GST; dsDNA, one strand shown
T2 sequence: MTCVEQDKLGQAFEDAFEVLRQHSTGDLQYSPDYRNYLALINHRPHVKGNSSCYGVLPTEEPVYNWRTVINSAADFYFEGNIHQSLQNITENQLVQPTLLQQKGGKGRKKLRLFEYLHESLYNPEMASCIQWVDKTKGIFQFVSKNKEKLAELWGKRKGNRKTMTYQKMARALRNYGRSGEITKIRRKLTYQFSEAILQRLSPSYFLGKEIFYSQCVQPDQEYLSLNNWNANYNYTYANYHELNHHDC
Method in brief: as §1

ELF4 = ELF4 (Homo sapiens, UniProt Q99607 1-663); details: protein: recombinant; tags: N-terminal GST; dsDNA, one strand shown
Sequence of ELF4 (Q99607 whole entry): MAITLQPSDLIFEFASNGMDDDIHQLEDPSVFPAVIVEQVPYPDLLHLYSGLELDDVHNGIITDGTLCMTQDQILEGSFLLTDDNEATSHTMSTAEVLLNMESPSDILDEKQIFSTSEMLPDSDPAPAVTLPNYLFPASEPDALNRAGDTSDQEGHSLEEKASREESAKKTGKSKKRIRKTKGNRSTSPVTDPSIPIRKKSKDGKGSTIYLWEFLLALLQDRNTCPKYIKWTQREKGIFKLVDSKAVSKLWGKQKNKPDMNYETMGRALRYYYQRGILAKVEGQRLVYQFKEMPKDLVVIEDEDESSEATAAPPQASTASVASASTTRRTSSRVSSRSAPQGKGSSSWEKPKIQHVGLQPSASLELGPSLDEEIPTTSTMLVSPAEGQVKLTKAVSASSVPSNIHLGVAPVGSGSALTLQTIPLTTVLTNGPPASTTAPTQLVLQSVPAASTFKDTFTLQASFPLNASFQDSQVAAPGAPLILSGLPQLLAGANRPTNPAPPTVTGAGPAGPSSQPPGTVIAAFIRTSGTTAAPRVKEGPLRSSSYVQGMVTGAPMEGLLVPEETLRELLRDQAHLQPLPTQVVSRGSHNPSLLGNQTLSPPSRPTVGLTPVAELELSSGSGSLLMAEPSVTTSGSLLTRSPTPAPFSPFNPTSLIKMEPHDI
Method in brief: as §1

ELK4 = biological target: T3, ELK4 (Homo sapiens, UniProt P28324-2 1-405); details: protein: recombinant; tags: N-terminal GST; dsDNA, one strand shown
T3 sequence: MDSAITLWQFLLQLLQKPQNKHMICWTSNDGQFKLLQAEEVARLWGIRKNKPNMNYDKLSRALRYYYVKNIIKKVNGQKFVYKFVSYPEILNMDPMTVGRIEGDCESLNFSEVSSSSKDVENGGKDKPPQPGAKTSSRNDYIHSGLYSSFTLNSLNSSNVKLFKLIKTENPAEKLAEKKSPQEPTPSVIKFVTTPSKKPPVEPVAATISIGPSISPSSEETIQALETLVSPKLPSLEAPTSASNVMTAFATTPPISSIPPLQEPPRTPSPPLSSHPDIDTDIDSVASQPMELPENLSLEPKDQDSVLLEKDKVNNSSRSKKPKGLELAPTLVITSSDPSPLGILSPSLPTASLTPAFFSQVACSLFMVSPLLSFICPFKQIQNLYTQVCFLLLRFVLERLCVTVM
Method in brief: as §1

ETV2 = biological target: T4, ETV2 (Homo sapiens, UniProt O00321 1-342); details: protein: recombinant; tags: N-terminal GST; dsDNA, one strand shown
T4 sequence: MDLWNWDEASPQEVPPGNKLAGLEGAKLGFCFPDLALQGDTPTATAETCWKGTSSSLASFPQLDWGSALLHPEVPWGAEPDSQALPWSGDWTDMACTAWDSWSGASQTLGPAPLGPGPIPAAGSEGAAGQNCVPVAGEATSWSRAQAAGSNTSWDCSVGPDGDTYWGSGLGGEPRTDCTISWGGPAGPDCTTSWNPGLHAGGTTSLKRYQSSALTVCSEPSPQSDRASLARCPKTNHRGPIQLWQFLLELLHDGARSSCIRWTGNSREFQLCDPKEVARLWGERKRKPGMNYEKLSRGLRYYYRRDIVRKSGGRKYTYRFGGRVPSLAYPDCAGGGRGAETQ
Method in brief: as §1

ELF3 = biological target: T5, ELF3 (Homo sapiens, UniProt P78545 1-371); details: protein: recombinant; tags: N-terminal GST; dsDNA, one strand shown
T5 sequence: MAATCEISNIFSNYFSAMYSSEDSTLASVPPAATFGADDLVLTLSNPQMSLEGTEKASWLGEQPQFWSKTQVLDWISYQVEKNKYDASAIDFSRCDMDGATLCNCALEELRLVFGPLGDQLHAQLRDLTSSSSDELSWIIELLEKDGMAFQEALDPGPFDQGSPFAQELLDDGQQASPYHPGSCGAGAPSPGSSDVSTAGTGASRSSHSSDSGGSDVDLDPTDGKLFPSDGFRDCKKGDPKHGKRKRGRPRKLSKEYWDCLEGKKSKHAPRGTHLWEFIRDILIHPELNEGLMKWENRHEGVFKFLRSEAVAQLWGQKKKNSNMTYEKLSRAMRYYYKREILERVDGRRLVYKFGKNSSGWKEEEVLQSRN
Method in brief: as §1

CRX = CRX (Homo sapiens, UniProt O43186 1-299); details: protein: recombinant; tags: N-terminal GST; dsDNA, one strand shown
Sequence of CRX (O43186 whole entry): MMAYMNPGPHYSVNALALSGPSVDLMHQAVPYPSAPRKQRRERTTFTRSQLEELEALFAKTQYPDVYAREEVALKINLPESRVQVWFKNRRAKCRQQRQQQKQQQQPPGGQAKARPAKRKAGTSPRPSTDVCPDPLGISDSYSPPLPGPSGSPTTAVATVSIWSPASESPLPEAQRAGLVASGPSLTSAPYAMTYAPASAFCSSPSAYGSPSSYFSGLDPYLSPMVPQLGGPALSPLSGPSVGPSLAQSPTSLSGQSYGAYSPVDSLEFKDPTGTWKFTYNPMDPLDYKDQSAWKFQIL
Method in brief: as §1

ETV1 = ETV1 (Homo sapiens, UniProt P50549 1-477); details: protein: recombinant; tags: N-terminal GST; dsDNA, one strand shown
Sequence of ETV1 (P50549 whole entry): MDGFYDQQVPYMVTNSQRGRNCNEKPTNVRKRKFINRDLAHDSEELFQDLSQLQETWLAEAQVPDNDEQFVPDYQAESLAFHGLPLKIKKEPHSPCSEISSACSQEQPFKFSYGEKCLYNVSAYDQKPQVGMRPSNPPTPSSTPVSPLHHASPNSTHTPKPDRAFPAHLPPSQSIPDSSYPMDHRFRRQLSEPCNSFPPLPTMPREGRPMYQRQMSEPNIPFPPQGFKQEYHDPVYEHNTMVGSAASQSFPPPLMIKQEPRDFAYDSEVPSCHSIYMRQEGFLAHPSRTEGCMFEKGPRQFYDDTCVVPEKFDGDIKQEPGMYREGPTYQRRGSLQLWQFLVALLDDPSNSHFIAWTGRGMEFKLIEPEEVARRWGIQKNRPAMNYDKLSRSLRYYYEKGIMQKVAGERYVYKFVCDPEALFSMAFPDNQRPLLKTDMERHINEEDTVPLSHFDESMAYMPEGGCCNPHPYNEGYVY
Method in brief: as §1

ERF = biological target: T6, ERF (Homo sapiens, UniProt P50548 1-548); details: protein: recombinant; tags: N-terminal GST; dsDNA, one strand shown
T6 sequence: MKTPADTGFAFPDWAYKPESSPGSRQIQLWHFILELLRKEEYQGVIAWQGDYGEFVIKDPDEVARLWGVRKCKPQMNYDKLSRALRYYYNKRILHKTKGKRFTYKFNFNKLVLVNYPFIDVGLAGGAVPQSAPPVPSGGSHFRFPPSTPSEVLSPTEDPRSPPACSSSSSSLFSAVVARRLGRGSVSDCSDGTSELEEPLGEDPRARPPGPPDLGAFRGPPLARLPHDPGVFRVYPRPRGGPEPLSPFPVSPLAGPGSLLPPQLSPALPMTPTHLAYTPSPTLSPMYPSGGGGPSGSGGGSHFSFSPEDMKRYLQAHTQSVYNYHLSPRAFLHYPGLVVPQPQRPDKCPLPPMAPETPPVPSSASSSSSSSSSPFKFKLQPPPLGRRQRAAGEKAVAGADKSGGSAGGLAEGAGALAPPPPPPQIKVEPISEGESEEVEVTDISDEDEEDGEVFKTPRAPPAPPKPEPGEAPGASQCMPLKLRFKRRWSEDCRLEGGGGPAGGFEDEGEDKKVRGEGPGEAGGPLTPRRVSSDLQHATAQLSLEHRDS
Method in brief: as §1

ETV3L = biological target: T7, ETV3L (Homo sapiens, UniProt Q6ZN32 1-361); details: protein: recombinant; tags: N-terminal GST; dsDNA, one strand shown
T7 sequence: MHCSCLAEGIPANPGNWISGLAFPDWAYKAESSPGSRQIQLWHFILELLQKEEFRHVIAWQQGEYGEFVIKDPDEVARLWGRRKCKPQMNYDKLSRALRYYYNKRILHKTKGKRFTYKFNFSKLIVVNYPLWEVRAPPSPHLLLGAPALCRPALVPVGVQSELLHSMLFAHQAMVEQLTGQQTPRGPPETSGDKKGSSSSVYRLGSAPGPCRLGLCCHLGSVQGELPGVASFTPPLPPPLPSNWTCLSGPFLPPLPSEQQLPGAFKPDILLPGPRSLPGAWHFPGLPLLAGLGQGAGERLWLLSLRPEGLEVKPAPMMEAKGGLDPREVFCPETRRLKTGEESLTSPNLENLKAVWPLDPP
Method in brief: as §1

ETS2 = biological target: T8, ETS2 (Homo sapiens, UniProt P15036 1-469); details: protein: recombinant; tags: N-terminal GST; dsDNA, one strand shown
T8 sequence: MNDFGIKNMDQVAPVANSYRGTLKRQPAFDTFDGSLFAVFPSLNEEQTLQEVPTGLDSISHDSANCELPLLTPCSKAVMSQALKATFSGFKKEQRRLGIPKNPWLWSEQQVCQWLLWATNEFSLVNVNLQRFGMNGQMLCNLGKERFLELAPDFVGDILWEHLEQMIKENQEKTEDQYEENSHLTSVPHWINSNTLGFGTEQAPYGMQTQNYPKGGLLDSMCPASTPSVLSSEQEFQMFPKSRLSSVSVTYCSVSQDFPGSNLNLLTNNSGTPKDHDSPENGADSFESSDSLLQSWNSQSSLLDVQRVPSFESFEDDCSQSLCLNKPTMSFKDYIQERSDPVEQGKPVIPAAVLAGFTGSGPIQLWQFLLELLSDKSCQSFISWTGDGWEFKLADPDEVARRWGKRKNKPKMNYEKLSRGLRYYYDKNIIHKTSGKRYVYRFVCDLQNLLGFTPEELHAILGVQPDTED
Method in brief: as §1

SPDEF = biological target: T9, SPDEF (Homo sapiens, UniProt O95238 1-335); details: protein: recombinant; tags: N-terminal GST; dsDNA, one strand shown
T9 sequence: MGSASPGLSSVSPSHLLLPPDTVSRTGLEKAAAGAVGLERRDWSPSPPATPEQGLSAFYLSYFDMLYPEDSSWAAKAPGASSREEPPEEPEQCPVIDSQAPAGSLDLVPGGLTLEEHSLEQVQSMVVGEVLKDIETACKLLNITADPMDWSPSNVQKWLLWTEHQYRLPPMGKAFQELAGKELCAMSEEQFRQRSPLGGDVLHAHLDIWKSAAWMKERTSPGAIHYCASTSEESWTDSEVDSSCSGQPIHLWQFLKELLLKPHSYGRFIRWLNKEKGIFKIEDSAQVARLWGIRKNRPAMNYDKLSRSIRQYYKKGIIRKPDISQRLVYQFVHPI
Method in brief: as §1

ELF5 = biological target: T10, ELF5 (Homo sapiens, UniProt Q9UKW6-2 1-255); details: protein: recombinant; tags: N-terminal GST; dsDNA, one strand shown
T10 sequence: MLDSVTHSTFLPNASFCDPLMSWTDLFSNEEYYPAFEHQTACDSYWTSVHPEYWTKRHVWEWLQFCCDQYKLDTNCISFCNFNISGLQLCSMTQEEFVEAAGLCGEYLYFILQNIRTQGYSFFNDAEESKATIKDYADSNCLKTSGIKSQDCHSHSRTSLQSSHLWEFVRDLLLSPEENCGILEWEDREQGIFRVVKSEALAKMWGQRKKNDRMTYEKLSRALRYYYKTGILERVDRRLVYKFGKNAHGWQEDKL
Method in brief: as §1

ETV3 = biological target: T11, ETV3 (Homo sapiens, UniProt P41162-2 1-143); details: protein: recombinant; tags: N-terminal GST; dsDNA, one strand shown
T11 sequence: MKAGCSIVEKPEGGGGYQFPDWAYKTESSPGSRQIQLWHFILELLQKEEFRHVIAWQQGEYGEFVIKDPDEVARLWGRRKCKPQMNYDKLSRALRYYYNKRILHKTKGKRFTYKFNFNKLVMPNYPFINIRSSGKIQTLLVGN
Method in brief: as §1

ETV6 = ETV6 (Homo sapiens, UniProt P41212 1-452); details: protein: recombinant; tags: N-terminal GST; dsDNA, one strand shown
Sequence of ETV6 (P41212 whole entry): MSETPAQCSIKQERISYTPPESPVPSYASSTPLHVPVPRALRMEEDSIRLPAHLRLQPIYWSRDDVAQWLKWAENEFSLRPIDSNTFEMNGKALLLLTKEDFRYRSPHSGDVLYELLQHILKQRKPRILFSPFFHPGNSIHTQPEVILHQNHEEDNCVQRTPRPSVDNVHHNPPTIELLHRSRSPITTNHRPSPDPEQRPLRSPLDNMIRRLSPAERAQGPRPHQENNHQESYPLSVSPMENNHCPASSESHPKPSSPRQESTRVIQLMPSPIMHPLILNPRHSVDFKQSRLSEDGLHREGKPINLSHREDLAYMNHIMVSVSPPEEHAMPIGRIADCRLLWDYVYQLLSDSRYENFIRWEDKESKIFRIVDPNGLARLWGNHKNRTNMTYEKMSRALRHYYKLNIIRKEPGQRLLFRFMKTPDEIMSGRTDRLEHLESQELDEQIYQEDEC
Method in brief: as §1

For AGCCCT, which binding signal (FEV) is on record?
Its binding signal is 1.14 fold enrichment (6-mer frequency, TF over GST control).

What about the binding signal (ETV5) of the same sequence?
Its binding signal is 1.08 fold enrichment (6-mer frequency, TF over GST control).

What about the binding signal (HSF1) of the same sequence?
Its binding signal is 1.09 fold enrichment (6-mer frequency, TF over GST control).

And the binding signal (SPIC)?
Its binding signal is 1.25 fold enrichment (6-mer frequency, TF over GST control).

And the binding signal (ELF4)?
Its binding signal is 1.06 fold enrichment (6-mer frequency, TF over GST control).

And the binding signal (ELK4)?
The binding signal was 1.14 fold enrichment (6-mer frequency, TF over GST control).

What about the binding signal (ETV2) of the same sequence?
The binding signal was 1.18 fold enrichment (6-mer frequency, TF over GST control).

What about the binding signal (ELF3) of the same sequence?
The binding signal was 1.1 fold enrichment (6-mer frequency, TF over GST control).

And the binding signal (CRX)?
The binding signal was 1.25 fold enrichment (6-mer frequency, TF over GST control).

What about the binding signal (ETV1) of the same sequence?
Its binding signal is 1.05 fold enrichment (6-mer frequency, TF over GST control).

What about the binding signal (ERF) of the same sequence?
The binding signal was 1.11 fold enrichment (6-mer frequency, TF over GST control).

And the binding signal (ETV3L)?
The binding signal was 1.12 fold enrichment (6-mer frequency, TF over GST control).

And the binding signal (ETS2)?
The binding signal was 1.16 fold enrichment (6-mer frequency, TF over GST control).

And the binding signal (SPDEF)?
The binding signal was 1.07 fold enrichment (6-mer frequency, TF over GST control).

And the binding signal (ELF5)?
Its binding signal is 1.08 fold enrichment (6-mer frequency, TF over GST control).

And the binding signal (ETV3)?
The binding signal was 1.15 fold enrichment (6-mer frequency, TF over GST control).

And the binding signal (ETV6)?
The binding signal was 1.11 fold enrichment (6-mer frequency, TF over GST control).
